Results reported in the supplement of paper PMC10849652.
Targets with a hit are over-represented here; the source holds about 7,900 in all. About 0.6% of all pairs of compound and target were hits. A number with no mark means an inactive call.

Experiments:
Assay in all cases: log2 fold change, soluble protein after heating vs DMSO (PISA); higher = thermal stabilisation; K562 cells, 10 uM, 30 min; active = over 0.2 and 3.5 SD of the protein, either way, in both replicates (recomputed)
saracatinib = compound: CN1CCN(CCOc2cc(OC3CCOCC3)c3c(Nc4c(Cl)ccc5c4OCO5)ncnc3c2)CC1 [saracatinib]
In short: (§1)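 K562 cells at 2×10^6 cells/mL were treated for 30 min with 10 μM compound, and aliquots were heated for 3 min over 48°C-58°C before pooling. Extraction used PBS with 0.5% NP-40 at 4°C, and soluble protein was the supernatant after 21,000xg for 90 min, measured by TMTpro 16plex LC-MS/MS with channel sums equalised. Thermal stability values, relative to control samples and from duplicates, are log2 fold changes.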

sotrastaurin = compound: CN1CCN(c2nc(C3=C(c4c[nH]c5ccccc45)C(=O)NC3=O)c3ccccc3n2)CC1 [sotrastaurin]
In short: as §1

alvocidib = compound: CN1CC[C@H](c2c(O)cc(O)c3c(=O)cc(-c4ccccc4Cl)oc23)[C@H](O)C1 [alvocidib]
In short: as §1

Tubastatin A = compound: CN1CCc2c(c3ccccc3n2Cc2ccc(C(=O)NO)cc2)C1 [Tubastatin A]
In short: as §1

[1] = compound: CNC(=O)C1=CC=CC=C1NC2=NC(=NC=C2Cl)NC3=C(C=C(C=C3)N4CCOCC4)OC
In short: as §1

defactinib = compound: CNC(=O)c1ccc(Nc2ncc(C(F)(F)F)c(NCc3nccnc3N(C)S(C)(=O)=O)n2)cc1 [defactinib]
In short: as §1

rucaparib = compound: CNCc1ccc(-c2[nH]c3cc(F)cc4c3c2CCNC4=O)cc1 [rucaparib]
In short: as §1

[2] = compound: CNc1nc(-c2ccc3c(N)n[nH]c3c2)cc(N2C[C@@H](C(=O)NC3CCCCC3)CC[C@H]2C)n1
In short: as §1

encorafenib = compound: COC(=O)N[C@@H](C)CNc1nccc(-c2cn(C(C)C)nc2-c2cc(Cl)cc(NS(C)(=O)=O)c2F)n1 [encorafenib]
In short: as §1

[3] = compound: COC(=O)[C@H](CCSC)NC(=O)C1=C(C=C(C=C1)NC[C@H](CS)N)C2=CC=CC=C2
In short: as §1

Chain of UniProt Q71RC2 (Q71RC2 whole entry, looked up): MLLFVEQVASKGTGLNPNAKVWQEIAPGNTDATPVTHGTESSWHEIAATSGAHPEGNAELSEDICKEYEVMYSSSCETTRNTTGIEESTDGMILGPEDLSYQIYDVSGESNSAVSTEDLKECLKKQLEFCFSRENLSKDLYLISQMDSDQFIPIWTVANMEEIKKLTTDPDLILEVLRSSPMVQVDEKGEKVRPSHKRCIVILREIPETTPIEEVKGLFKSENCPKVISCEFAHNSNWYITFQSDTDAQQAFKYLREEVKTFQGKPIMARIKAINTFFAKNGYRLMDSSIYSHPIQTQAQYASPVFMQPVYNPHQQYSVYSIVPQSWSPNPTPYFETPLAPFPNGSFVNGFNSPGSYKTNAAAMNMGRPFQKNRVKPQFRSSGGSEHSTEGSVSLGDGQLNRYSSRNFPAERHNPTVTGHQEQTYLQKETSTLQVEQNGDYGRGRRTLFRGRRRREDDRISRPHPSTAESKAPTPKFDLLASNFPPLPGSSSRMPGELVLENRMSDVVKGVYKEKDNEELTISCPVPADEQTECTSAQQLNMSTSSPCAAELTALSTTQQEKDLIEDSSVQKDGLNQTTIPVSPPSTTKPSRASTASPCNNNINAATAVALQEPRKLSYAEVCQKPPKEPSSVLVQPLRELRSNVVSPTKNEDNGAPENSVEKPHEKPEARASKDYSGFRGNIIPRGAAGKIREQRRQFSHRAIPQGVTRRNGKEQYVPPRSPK
Chain of UniProt Q96LU5 (Q96LU5 whole entry, looked up): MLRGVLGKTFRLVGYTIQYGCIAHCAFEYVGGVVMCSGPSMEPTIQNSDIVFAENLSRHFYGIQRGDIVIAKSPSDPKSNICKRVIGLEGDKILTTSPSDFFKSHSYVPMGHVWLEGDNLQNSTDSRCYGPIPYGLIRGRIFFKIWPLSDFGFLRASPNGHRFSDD
Chain of UniProt Q8IWA4 (Q8IWA4 whole entry, looked up): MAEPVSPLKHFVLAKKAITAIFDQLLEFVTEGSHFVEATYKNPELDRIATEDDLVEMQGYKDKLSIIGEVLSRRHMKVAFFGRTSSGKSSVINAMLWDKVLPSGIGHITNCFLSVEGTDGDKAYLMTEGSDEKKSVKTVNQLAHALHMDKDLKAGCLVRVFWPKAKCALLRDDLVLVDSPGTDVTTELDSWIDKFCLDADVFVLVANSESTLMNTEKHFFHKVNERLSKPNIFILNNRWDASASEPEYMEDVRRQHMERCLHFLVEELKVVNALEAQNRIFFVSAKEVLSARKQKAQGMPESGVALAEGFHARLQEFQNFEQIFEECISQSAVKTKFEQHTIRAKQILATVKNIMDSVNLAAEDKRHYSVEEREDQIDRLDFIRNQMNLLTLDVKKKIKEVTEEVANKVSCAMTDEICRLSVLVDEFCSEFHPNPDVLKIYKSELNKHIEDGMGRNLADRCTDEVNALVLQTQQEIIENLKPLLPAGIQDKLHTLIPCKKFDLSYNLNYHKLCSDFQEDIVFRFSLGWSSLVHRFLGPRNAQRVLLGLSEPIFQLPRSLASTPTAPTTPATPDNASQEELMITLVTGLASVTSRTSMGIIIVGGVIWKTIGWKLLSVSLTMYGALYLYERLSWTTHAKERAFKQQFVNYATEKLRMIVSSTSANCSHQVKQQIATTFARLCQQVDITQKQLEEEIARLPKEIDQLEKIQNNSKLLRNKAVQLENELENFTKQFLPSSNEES
Chain of UniProt P23368 (P23368 whole entry, looked up): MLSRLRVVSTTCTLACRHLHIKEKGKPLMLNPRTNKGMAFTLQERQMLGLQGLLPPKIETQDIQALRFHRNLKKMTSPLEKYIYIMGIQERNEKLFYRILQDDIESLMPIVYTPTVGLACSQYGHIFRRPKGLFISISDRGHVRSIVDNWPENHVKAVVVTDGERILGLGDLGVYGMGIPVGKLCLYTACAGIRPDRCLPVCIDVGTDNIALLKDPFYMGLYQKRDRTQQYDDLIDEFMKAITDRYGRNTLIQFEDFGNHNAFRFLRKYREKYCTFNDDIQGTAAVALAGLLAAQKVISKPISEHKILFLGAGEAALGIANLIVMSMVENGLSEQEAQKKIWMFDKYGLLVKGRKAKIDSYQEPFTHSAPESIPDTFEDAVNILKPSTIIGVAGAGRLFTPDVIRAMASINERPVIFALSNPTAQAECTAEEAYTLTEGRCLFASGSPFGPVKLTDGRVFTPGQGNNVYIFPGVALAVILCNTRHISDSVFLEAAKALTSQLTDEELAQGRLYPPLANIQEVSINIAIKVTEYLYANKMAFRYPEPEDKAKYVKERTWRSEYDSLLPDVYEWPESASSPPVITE
Chain of UniProt Q7LBC6 (Q7LBC6 whole entry, looked up): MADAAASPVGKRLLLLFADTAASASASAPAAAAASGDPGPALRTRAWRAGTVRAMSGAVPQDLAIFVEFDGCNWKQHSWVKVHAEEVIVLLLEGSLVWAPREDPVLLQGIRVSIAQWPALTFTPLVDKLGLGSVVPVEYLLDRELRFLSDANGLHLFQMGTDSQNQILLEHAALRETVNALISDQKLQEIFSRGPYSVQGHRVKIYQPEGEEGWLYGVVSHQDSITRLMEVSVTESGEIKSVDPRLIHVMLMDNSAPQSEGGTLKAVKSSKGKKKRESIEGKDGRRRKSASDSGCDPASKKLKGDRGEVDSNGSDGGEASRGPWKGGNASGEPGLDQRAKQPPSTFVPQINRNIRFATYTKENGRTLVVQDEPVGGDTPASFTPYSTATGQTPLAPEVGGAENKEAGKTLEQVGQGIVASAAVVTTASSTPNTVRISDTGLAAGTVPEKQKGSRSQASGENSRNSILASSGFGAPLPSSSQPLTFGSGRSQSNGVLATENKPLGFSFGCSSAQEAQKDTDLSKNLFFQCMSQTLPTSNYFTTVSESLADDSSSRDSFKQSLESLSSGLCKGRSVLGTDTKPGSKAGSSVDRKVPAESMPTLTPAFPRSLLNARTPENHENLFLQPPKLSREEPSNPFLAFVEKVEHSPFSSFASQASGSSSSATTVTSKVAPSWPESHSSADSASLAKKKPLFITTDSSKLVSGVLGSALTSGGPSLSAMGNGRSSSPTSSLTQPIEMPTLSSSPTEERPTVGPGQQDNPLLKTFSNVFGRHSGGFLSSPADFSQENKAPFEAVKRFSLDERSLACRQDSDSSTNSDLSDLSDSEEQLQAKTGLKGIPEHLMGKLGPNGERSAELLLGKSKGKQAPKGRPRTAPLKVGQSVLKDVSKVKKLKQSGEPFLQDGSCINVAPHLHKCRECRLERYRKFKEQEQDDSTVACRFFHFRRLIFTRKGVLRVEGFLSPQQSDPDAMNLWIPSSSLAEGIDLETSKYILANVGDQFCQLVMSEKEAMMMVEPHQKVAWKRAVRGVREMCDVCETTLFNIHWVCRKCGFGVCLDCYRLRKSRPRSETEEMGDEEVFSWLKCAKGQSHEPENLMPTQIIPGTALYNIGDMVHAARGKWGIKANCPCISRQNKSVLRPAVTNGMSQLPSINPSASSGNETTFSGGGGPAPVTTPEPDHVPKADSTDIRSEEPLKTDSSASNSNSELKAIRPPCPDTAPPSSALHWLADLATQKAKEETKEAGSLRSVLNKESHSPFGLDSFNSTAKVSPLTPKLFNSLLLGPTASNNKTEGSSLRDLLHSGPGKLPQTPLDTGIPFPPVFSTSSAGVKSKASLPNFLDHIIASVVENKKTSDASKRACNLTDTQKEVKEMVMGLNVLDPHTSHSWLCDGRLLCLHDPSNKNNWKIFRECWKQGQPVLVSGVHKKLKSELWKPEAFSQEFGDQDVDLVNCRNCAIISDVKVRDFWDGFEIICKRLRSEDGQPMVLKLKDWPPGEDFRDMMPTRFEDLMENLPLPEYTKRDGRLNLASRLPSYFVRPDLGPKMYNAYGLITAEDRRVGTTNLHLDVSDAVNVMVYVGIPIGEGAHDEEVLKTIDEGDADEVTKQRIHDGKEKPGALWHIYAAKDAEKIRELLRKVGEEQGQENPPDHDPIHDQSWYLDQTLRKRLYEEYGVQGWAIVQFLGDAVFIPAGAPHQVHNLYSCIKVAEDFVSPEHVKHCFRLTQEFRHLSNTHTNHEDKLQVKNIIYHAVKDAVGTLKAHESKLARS
Chain of UniProt P27448 (P27448 whole entry, looked up): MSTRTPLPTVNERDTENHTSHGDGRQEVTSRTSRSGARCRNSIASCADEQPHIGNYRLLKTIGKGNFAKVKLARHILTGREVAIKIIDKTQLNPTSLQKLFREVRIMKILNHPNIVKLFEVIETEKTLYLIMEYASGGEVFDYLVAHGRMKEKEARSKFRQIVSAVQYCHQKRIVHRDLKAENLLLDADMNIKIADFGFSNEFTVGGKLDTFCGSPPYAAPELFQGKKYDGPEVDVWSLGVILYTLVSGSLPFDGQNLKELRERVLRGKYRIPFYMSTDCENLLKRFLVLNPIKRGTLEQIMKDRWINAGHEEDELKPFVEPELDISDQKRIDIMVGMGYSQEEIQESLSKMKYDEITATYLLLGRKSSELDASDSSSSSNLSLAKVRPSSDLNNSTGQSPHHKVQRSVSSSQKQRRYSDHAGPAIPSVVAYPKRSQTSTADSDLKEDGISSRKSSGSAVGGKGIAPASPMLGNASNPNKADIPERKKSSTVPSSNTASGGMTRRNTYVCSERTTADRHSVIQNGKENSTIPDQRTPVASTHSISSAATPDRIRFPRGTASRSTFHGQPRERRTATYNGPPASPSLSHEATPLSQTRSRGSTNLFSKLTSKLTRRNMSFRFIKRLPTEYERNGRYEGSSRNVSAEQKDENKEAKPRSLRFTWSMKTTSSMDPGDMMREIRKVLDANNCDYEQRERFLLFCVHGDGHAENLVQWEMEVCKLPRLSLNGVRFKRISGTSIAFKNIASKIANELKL
Chain of UniProt O14880 (O14880 whole entry, looked up): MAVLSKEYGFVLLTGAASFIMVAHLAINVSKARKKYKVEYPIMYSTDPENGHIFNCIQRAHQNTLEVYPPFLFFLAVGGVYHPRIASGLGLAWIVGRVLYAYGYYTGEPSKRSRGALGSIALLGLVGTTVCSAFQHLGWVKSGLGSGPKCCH
Chain of UniProt P14174 (P14174 whole entry, looked up): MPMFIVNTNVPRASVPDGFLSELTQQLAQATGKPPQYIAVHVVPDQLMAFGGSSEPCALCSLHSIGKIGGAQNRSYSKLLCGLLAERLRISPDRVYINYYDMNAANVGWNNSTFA

| Target | log2 fold change (saracatinib) | log2 fold change (sotrastaurin) | log2 fold change (alvocidib) | log2 fold change (Tubastatin A) | log2 fold change [1] | log2 fold change (defactinib) | log2 fold change (rucaparib) | log2 fold change [2] | log2 fold change (encorafenib) | log2 fold change [3] |
| --- | --- | --- | --- | --- | --- | --- | --- | --- | --- | --- |
| ITM2B (UniProt Q9Y287) | -0.181 | 0.123 | -0.053 | 0.143 | 0.06 | -0.007 | 0.007 | 0.091 | 0.098 | -0.096 |
| IPO13 (UniProt O94829) | 0.111 | -0.123 | 0.013 | -0.03 | 0.001 | -0.04 | -0.016 | -0.109 | 0.039 | 0.033 |
| MIF (UniProt P14174) | -0.029 | -0.005 | -0.001 | -0.065 | 0.82 | -0.019 | 0.026 | -0.105 | -0.058 | 0.06 |
| MAP1LC3B2 (UniProt A6NCE7) | 0.016 | -0.115 | -0.063 | 0.037 | 0.026 | -0.015 | 0.004 | -0.015 | 0.032 | -0.048 |
| ME2 (UniProt P23368) | 0.061 | 0.014 | 0.022 | 0.026 | 0.151 | -0.037 | -0.011 | -0.11 | 0.015 | 0.034 |
| LRRFIP1 (UniProt Q32MZ4) | 0.017 | 0.047 | 0.014 | -0.005 | -0.009 | -0.01 | -0.01 | -0.034 | -0.019 | 0.022 |
| MAP2K7 isoform 4 (UniProt O14733) | 0.063 | 0.026 | -0.028 | -0.002 | -0.04 | -0.012 | 0.036 | -0.001 | 0.013 | -0.01 |
| KSR1 (UniProt Q8IVT5) | -0.229 | -0.149 | -0.135 | 0.054 | -0.061 | -0.073 | -0.044 | 0.038 | 0.081 | 0.012 |
| MGST3 (UniProt O14880) | 0.037 | 0.064 | 0.021 | -0.01 | -0.029 | 0.012 | -0.027 | -0.028 | -0.033 | 0.053 |
| LPIN1 isoform 7 (UniProt Q14693) | 0.003 | -0.093 | -0.059 | 0.041 | -0.113 | -0.03 | -0.054 | -0.13 | 0.009 | 0.035 |
| MAPK8 isoform 3 (UniProt P45983) | -0.006 | 0.052 | 0.087 | 0.009 | 0.942 (active) | -0.009 | 0.031 | -0.07 | 0.029 | -0.029 |
| LMNA (UniProt P02545) | 0.041 | -0.083 | -0.214 (active) | -0.033 | 0.003 | -0.121 | -0.08 | -0.138 | -0.019 | 0.042 |
| KPNB1 (UniProt Q14974) | -0.076 | -0.21 | -0.01 | 0.031 | 0.043 | -0.039 | 0.126 | 0.032 | 0.201 | -0.063 |
| INPP5B (UniProt P32019) | 0.024 | -0.079 | -0.076 | 0.07 | -0.007 | 0.112 | 0.066 | 0.043 | -0.151 | 0.141 |
| KCTD10 (UniProt Q9H3F6) | 0.221 | -0.002 | 0.018 | 0.071 | -0.011 | 0.013 | -0.07 | 0.007 | 0.015 | -0.07 |
| MARCKS (UniProt P29966) | 0.019 | 0.077 | -0.016 | 0.039 | 0.005 | 0.009 | -0.02 | -0.02 | -0.014 | 0.002 |
| KEAP1 (UniProt Q14145) | -0.009 | -0.119 | 0.02 | -0.035 | 0.054 | -0.045 | 0.116 | -0.015 | 0.059 | -0.003 |
| ITPRIP (UniProt Q8IWB1) | -0.028 | 0.016 | -0.116 | 0.034 | 0.011 | -0.037 | 0.034 | -0.084 | -0.009 | 0.013 |
| MAPK14 isoform 2 (UniProt Q16539) | 0.486 | -0.085 | -0.021 | 0.145 | 0.559 | -0.25 | 0.127 | -0.029 | 0.91 (active) | -0.014 |
| LARP1 (UniProt Q6PKG0) | -0.023 | -0.029 | 0.12 | 0.059 | 0.05 | 0.089 | 0.11 | 0.004 | 0.039 | 0.01 |
| MICU2 (UniProt Q8IYU8) | 0 | -0.001 | 0.048 | 0.057 | -0.03 | -0.014 | 0.102 | -0.021 | 0.073 | -0.044 |
| LARP4 isoform 4 (UniProt Q71RC2) | -0.066 | -0.051 | 0.031 | 0.041 | 0.047 | -0.036 | 0.257 | 0.059 | 0.086 | -0.014 |
| IMMP1L (UniProt Q96LU5) | -0.041 | -0.005 | 0.039 | -0.024 | -0.01 | 0.011 | -0.039 | -0.102 | -0.037 | -0.027 |
| MFN1 (UniProt Q8IWA4) | -0.029 | 0.016 | -0.076 | 0.025 | -0.019 | -0.074 | -0.015 | 0.023 | 0.038 | 0 |
| METTL18 (UniProt O95568) | 0.024 | 0.066 | -0.056 | -0.037 | -0.042 | -0.021 | -0.041 | -0.031 | 0.108 | -0.176 |
| LBR (UniProt Q14739) | 0.008 | 0.036 | -0.032 | -0.008 | -0.02 | -0.022 | 0.164 | 0.116 | 0.058 | -0.089 |
| MED16 (UniProt Q9Y2X0) | -0.006 | -0.044 | -0.236 | -0.098 | 0.074 | -0.009 | -0.004 | 0.043 | -0.025 | -0.052 |
| KDM3B (UniProt Q7LBC6) | 0.01 | -0.089 | -0.091 | -0.01 | 0.072 | -0.161 | -0.058 | -0.093 | 0.054 | -0.029 |
| KIF11 (UniProt P52732) | -0.059 | -0.2 | 0.041 | 0.05 | 0.275 | 0.017 | 0.183 | 0.088 | 0.174 | -0.055 |
| MARK3 (UniProt P27448) | 0.024 | -0.434 (active) | -0.011 | 0.058 | -0.367 | -0.176 | -0.016 | -0.069 | 0.096 | 0.033 |
